Data published in PubChem BioAssay (EPA / NIEHS).
Activity calls are given as the source filed them. The calls were made as follows: active = hit-call score of the fitted dose curve at least 0.9, where 1 is the maximum; inactive = score below 0.9.

Key:
[1] = read-out: Urokinase-type plasminogen activator receptor (uPAR), PLAUR (gene 5329); experiment: BSK_4H_uPAR: BioMAP Diversity Plus: 4H Assay for Urokinase-type plasminogen activator receptor (uPAR) Biomarker Activity (AID 2283030); details: primary human endothelial cells (HUVEC); actives raise or lower the signal
In short: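 Chemicals are dosed onto human vascular endothelial primary cells (umbilical vein). After 24 h, uPAR is read by ELISA. Gain or loss of signal is fitted relative to DMSO.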

[2] = read-out: Vascular endothelial growth factor receptor 2 (Homo sapiens) (UniProt P35968); experiment: BSK_4H_VEGFRII: BioMAP Diversity Plus: 4H Assay for Vascular endothelial growth factor receptor 2 (VEGFR2) Biomarker Activity (AID 2283031); details: primary human endothelial cells (HUVEC); actives raise or lower the signal;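 as to AC50: cell-surface VEGFR2 protein level quantified by ELISA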
In short: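 VEGFRII levels on human vascular endothelial primary cells were determined by ELISA at 24 hours post-dosing, with gain- or loss-of-signal fitted against DMSO controls.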

[3] = read-out: Human Leukocyte Antigen - DR isotype (HLADR), HLA-DRA (gene 3122); experiment: BSK_BE3C_HLADR: BioMAP Diversity Plus: BE3C Assay for Human Leukocyte Antigen - DR isotype (HLADR) Biomarker Activity (AID 2283032); details: primary human bronchial epithelial cells; actives raise or lower the signal
In short: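 Human primary bronchial epithelial cells (BE3C system) exposed to compound for 24 hours; cell-surface HLA-DR measured by ELISA, fitted bidirectionally relative to DMSO. Total protein by SRB in parallel cultures tracked cytotoxicity.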

[4] = read-out: Vascular cell adhesion molecule 1 (VCAM1), VCAM1 (gene 7412); experiment: BSK_4H_VCAM1: BioMAP Diversity Plus: 4H Assay for Vascular cell adhesion molecule 1 (VCAM1) Biomarker Activity (AID 2283033); details: primary human endothelial cells (HUVEC); actives raise or lower the signal
In short: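 Primary human umbilical vein endothelial cells, 4H stimulation system, treated for 24 h; cell-surface VCAM-1 quantified by ELISA. Bidirectional fitting against DMSO; cytotoxicity tracked by SRB total-protein staining in parallel cultures.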

[5] = read-out: Interferon-gamma inducible Protein 10 (IP10), CXCL10 (gene 3627); experiment: BSK_BE3C_IP10: BioMAP Diversity Plus: BE3C Assay for Interferon-gamma inducible Protein 10 (IP10) Biomarker Activity (AID 2283034); details: primary human bronchial epithelial cells; actives raise or lower the signal
In short: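 Primary human bronchial epithelial cells, with IP-10 measured by ELISA 24 hours after chemical dosing. Bidirectional fit against DMSO; cytotoxicity checked by SRB total protein staining in parallel cultures.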

[6] = read-out: Monokine induced gamma interferon (MIG), CXCL9 (gene 4283); experiment: BSK_BE3C_MIG: BioMAP Diversity Plus: BE3C Assay for Monokine induced gamma interferon (MIG) Biomarker Activity (AID 2283035); details: primary human bronchial epithelial cells; actives raise or lower the signal;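 as to outcome: MIG protein measured by ELISA in BE3C cultures after 24 h of dosing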
In short: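 ELISA read-out of MIG in human lung bronchial epithelial primary cultures, 24 h post-dosing. Bidirectional curve fit vs DMSO baseline.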

[7] = read-out: Plasminogen activator inhibitor-1 (PAI1), SERPINE1 (gene 5054); experiment: BSK_BE3C_PAI1: BioMAP Diversity Plus: BE3C Assay for Plasminogen activator inhibitor-1 (PAI1) Biomarker Activity (AID 2283037); details: primary human bronchial epithelial cells; actives raise or lower the signal
In short: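 Primary human bronchial epithelial cells (BE3C system) exposed 24 h; PAI-1 quantified by ELISA. Parallel sulforhodamine B staining of total protein flags cytotoxicity. Bidirectional fit versus DMSO.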

[8] = read-out: Urokinase-type plasminogen activator receptor (uPAR), PLAUR (gene 5329); experiment: BSK_BE3C_uPAR: BioMAP Diversity Plus: BE3C Assay for Urokinase-type plasminogen activator receptor (uPAR) Biomarker Activity (AID 2283039); details: primary human bronchial epithelial cells; actives raise or lower the signal;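 as to outcome: uPAR protein level measured by ELISA on the cells; cells exposed to compound for one day before measurement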
In short: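 Primary human bronchial epithelial cells dosed for 24 h; uPAR quantified by ELISA with bidirectional fitting against DMSO. Overt cytotoxicity assessed in parallel cultures by SRB total-protein staining (0.1% SRB, 560 nm).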

[9] = read-out: urokinase plasminogen activator (uPA), PLAU (gene 5328); experiment: BSK_BE3C_uPA: BioMAP Diversity Plus: BE3C Assay for urokinase plasminogen activator (uPA) Biomarker Activity (AID 2283038); details: primary human bronchial epithelial cells; actives raise or lower the signal;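 also: uPA protein level quantified by ELISA in cell cultures; uPA read one day after compound addition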
In short: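 Measured by ELISA: uPA from human primary bronchial epithelial cells 24 h after chemical treatment. Values derive from bidirectional curve fitting with DMSO serving as negative control. Total protein by SRB staining in parallel wells flagged overt cytotoxicity.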

[10] = read-out: Transforming growth factor beta 1 (TGFb1), TGFB1 (gene 7040); experiment: BSK_BE3C_TGFb1: BioMAP Diversity Plus: BE3C Assay for Transforming growth factor beta 1 (TGFb1) Biomarker Activity (AID 2283036); details: primary human bronchial epithelial cells; actives raise or lower the signal
In short: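 Primary human bronchial epithelial cells dosed with chemical; TGF-b1 measured by ELISA 24 h after dosing. Bidirectional curve fitting against DMSO negative control; SRB total-protein staining in parallel cultures gauged cytotoxicity.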

C[C@]12CCC(=O)C=C1CC[C@@H]1[C@@H]2CC[C@@]2(C)[C@H]1CC[C@]2(C)O
outcome [1]: inactive
outcome [2]: inactive
outcome [3]: inactive
outcome [4]: inactive
outcome [5]: inactive
outcome [6]: inactive
outcome [7]: inactive
outcome [8]: inactive

CCOC(=O)C(O)(c1ccc(Cl)cc1)c1ccc(Cl)cc1
AC50 [1]: 31.3 µM (active)
AC50 [2]: 27.9 µM (active)
outcome [3]: inactive
AC50 [4]: 30.7 µM (active)
AC50 [5]: 31.1 µM (active)
outcome [6]: inactive
AC50 [7]: 14.7 µM (active)
outcome [9]: inactive
outcome [8]: inactive

CCCCCCCCCc1ccc(O)cc1
AC50 [1]: 16.9 µM (active)
AC50 [3]: 13.6 µM (active)
AC50 [4]: 15.8 µM (active)
AC50 [5]: 13.1 µM (active)
AC50 [6]: 18.5 µM (active)
AC50 [7]: 15.7 µM (active)
AC50 [8]: 15.7 µM (active)

O=NN(c1ccccc1)c1ccccc1
outcome [1]: inactive
outcome [2]: inactive
outcome [3]: inactive
outcome [4]: inactive
outcome [5]: inactive
outcome [6]: inactive
outcome [7]: inactive
outcome [8]: inactive

Cc1ccccc1CO[C@@H]1C[C@@]2(C(C)C)CC[C@]1(C)O2
outcome [1]: inactive
outcome [2]: inactive
outcome [3]: inactive
outcome [4]: inactive
outcome [5]: inactive
outcome [6]: inactive
outcome [7]: inactive
outcome [8]: inactive

C=CC(=O)NCNC(=O)C=C
outcome [1]: inactive
outcome [2]: inactive
outcome [3]: inactive
outcome [4]: inactive
outcome [5]: inactive
outcome [6]: inactive
outcome [7]: inactive
outcome [8]: inactive

O=S(=O)(O)C(F)(F)C(F)(F)C(F)(F)C(F)(F)C(F)(F)C(F)(F)F
outcome [1]: inactive
outcome [2]: inactive
outcome [3]: inactive
outcome [4]: inactive
outcome [5]: inactive
outcome [6]: inactive
outcome [7]: inactive
outcome [8]: inactive

CCNc1nc(NC(C)C)nc(SC)n1
outcome [1]: inactive
outcome [2]: inactive
outcome [3]: inactive
outcome [4]: inactive
outcome [5]: inactive
outcome [6]: inactive
outcome [7]: inactive
outcome [9]: inactive
outcome [8]: inactive

Clc1ccc(C(Cl)(Cl)Cl)cc1
outcome [1]: inactive
outcome [2]: inactive
outcome [3]: inactive
outcome [4]: inactive
outcome [5]: inactive
outcome [6]: inactive
outcome [7]: inactive
outcome [8]: inactive

CCOCCOC(C)=O
outcome [1]: inactive
outcome [2]: inactive
outcome [3]: inactive
outcome [4]: inactive
outcome [5]: inactive
outcome [6]: inactive
outcome [7]: inactive
outcome [9]: inactive
outcome [8]: inactive

C[C@]12CCC(=O)C=C1CC[C@@H]1[C@@H]2CC[C@]2(C)C(=O)CC[C@@H]12
outcome [2]: inactive
outcome [3]: inactive
outcome [4]: inactive
outcome [5]: inactive
outcome [6]: inactive
outcome [7]: inactive
outcome [9]: inactive
outcome [8]: inactive

COS(=O)(=O)OC
outcome [1]: inactive
outcome [2]: inactive
outcome [3]: inactive
outcome [4]: inactive
outcome [5]: inactive
outcome [6]: inactive
outcome [7]: inactive
outcome [8]: inactive

CO/C=C(/C(=O)OC)c1ccccc1COc1cccc(C(F)(F)F)n1
outcome [1]: inactive
outcome [2]: inactive
outcome [3]: inactive
AC50 [4]: 4.02 µM (active)
AC50 [5]: 3.97 µM (active)
outcome [6]: inactive
outcome [7]: inactive
outcome [8]: inactive

C=CC(N)=O
outcome [1]: inactive
outcome [2]: inactive
outcome [3]: inactive
outcome [4]: inactive
outcome [5]: inactive
outcome [6]: inactive
outcome [7]: inactive
outcome [8]: inactive

CC(C)(c1ccccc1)c1ccc(O)cc1
AC50 [1]: 32 µM (active)
outcome [2]: inactive
AC50 [3]: 30.4 µM (active)
AC50 [4]: 32.1 µM (active)
AC50 [5]: 30.5 µM (active)
AC50 [6]: 32.2 µM (active)
AC50 [7]: 34.1 µM (active)
outcome [9]: inactive
outcome [8]: inactive

c1ccc(-c2ccccc2)cc1
outcome [1]: inactive
outcome [3]: inactive
outcome [4]: inactive
outcome [5]: inactive
outcome [6]: inactive
outcome [7]: inactive
outcome [9]: inactive
outcome [8]: inactive

Clc1ccc(C(c2ccccc2Cl)C(Cl)(Cl)Cl)cc1 (centres undefined)
AC50 [1]: 21.2 µM (active)
AC50 [2]: 17.2 µM (active)
outcome [3]: inactive
outcome [5]: inactive
outcome [6]: inactive
outcome [10]: inactive
outcome [7]: inactive
outcome [8]: inactive
